Assay results from PubChem BioAssay.
The source made the active and inactive calls. The rule behind the calls is not given here.

Target: Protein kinase 7 (PK7), Plasmodium falciparum 3D7 (PF3D7_0213400) (UniProt Q7YTF7)
Test: inhibition of Plasmodium PK7 catalytic activity – biochemical, TCAMS antimalarial set, Kinase-Glo luminescence (AID 1159587)
Details: recombinant PfPK7, Kinase-Glo ATP depletion luminescence

Protein kinase 7 (PK7), Plasmodium falciparum 3D7 (PF3D7_0213400), sequence (Q7YTF7 1-343): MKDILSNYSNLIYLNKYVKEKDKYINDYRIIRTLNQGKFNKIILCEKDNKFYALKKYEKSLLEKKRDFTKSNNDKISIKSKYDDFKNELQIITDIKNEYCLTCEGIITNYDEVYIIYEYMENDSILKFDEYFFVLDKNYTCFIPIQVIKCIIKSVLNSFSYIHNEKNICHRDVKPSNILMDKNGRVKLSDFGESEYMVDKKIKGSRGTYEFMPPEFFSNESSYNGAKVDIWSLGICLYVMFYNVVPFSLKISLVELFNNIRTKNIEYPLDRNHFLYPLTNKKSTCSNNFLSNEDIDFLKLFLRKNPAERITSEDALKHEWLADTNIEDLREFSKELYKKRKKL

outcome, inactive:
Cc1ccc(NC(=O)c2ccc(Cl)c(Cl)c2)cc1-c1ccc(C(=O)Nc2ccncc2)cc1
O=C(/C=C/c1ccc(C(F)(F)F)cc1)N1CCC(CCN2CCC(c3c[nH]c4ccccc34)CC2)CC1
O=C(/C=C/c1ccc(Cl)c(Cl)c1)NC1CCN(Cc2cccc(O)c2)CC1
Cc1cccc2[nH]c(-c3ccc(-c4cccc(NC(=O)Nc5ccsc5)c4)cc3)nc12
COc1ccc2nccc([C@@H](O)CN3CCC(NCc4ccc5c(c4)OCCO5)CC3)c2c1
CCN(c1ccc(F)cc1)S(=O)(=O)c1cc(Br)cc2c1N(C(=O)C1CC1)CC2
Cn1c(=N)n(CC(=O)N2CCc3ccc(Cl)cc3C2Cc2ccc(Cl)c(Cl)c2)c2ccccc21 (centres undefined)
COc1cc(C(=O)N2CCN(C(C)C)CC2)ccc1CN(C)CCCN1CCN(c2cccc(Cl)c2Cl)CC1
O=C(NCCc1ccccc1)N(Cc1ccc(-c2cccc(CN3CCNCC3)c2)cc1)C1CCN(Cc2ccccc2)CC1
Cc1cc(N2CCCC2)nc(Nc2ccc(NC(=O)c3ccccc3)cc2)n1
O=C(Cc1ccccc1)NC(CCN1CCC(O)(c2cccc(C(F)(F)F)c2)CC1)c1ccc(Cl)c(Cl)c1 (centres undefined)
Oc1ccc(CN2CC[C@@H](N3CCN(CCc4ccccc4)CC3)[C@H](O)C2)cc1Cl
Oc1c(C(Nc2nc3ccccc3s2)c2ccccc2)ccc2cccnc12 (centres undefined)
CN(C)C(CNC(=O)c1cc(-c2ccncc2)c(-c2ccc(NC(=O)Nc3cccc(Cl)c3)cc2)o1)c1ccccc1 (centres undefined)
